# Test results as given in publication PMC7862700, “An all-to-all approach to the identification of sequence-specific readers for epigenetic DNA modifications on cytosine”.
# Assays:
# Assay in all cases: DAPPL (digital affinity profiling via proximity ligation, sequencing); 10 mM Tris-HCl pH 7.5, 50 mM NaCl, 1 mM DTT, 4% glycerol, room temperature, 30 min; GST-TFs on glutathione beads, 16-mer random dsDNA library, 0.1% formaldehyde crosslink after washing; high values mean tight binding
# [1] = target: T1, FEV (Homo sapiens, UniProt Q99581 1-238); details: protein: recombinant; tags: N-terminal GST; dsDNA, one strand shown
# T1 sequence: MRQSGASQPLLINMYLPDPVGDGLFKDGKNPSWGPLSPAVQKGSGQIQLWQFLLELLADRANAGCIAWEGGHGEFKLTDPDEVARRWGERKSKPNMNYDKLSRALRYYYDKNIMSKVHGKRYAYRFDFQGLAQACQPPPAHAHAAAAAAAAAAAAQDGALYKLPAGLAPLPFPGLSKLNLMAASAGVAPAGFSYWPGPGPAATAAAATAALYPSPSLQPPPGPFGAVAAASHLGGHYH
# Outline: (§1)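 Pools were built from human transcription factors expressed in yeast as GST fusions, captured on glutathione beads and DNA-barcoded, along with a tag-only sample. Incubation with 200 nmole of a 16-mer random double-stranded DNA library lasted 30 min at room temperature in Tris/NaCl/DTT/glycerol buffer, and was followed by washing, 0.1% formaldehyde crosslinking, proximity ligation, PCR amplification and Illumina NextSeq500 sequencing. Binding signal is the quotient of each hexamer's read frequency for a factor and its frequency for the tag-only sample.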
# [2] = target: ETV5 (Homo sapiens, UniProt P41161 1-510); details: protein: recombinant; tags: N-terminal GST; dsDNA, one strand shown
# ETV5, sequence (P41161 whole entry): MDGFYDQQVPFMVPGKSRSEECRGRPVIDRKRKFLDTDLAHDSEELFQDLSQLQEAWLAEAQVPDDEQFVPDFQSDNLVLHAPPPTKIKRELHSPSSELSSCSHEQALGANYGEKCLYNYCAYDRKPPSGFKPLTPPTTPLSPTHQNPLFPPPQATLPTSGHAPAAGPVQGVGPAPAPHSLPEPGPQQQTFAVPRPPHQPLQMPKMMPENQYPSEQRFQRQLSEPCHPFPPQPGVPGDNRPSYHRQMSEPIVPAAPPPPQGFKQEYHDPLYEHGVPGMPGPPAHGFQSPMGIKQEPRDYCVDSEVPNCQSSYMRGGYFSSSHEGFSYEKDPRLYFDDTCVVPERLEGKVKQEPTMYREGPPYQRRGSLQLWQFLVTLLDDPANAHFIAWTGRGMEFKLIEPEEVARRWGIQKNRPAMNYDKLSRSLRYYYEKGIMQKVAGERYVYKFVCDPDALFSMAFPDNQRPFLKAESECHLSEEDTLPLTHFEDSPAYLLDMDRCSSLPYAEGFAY
# Outline: as §1
# [3] = target: HSF1 (Homo sapiens, UniProt Q00613 1-529); details: protein: recombinant; tags: N-terminal GST; chain copies: 3; dsDNA, one strand shown
# HSF1, sequence (Q00613 whole entry): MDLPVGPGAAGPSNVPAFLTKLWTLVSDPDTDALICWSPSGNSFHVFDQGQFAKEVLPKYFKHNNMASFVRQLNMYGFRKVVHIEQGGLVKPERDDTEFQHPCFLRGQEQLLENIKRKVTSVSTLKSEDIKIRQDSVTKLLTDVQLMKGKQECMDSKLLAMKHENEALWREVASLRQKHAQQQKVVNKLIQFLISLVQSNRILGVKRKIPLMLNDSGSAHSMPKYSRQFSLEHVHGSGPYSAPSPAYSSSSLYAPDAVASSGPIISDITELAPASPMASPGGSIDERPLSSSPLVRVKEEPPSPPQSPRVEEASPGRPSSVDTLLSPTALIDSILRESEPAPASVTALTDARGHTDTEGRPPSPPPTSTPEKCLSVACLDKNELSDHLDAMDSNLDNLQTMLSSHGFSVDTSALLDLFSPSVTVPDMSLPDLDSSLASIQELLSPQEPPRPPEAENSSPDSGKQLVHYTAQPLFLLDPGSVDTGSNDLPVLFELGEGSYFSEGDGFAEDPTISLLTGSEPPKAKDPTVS
# Outline: as §1
# [4] = target: T2, SPIC (Homo sapiens, UniProt Q8N5J4 1-248); details: protein: recombinant; tags: N-terminal GST; dsDNA, one strand shown
# T2 sequence: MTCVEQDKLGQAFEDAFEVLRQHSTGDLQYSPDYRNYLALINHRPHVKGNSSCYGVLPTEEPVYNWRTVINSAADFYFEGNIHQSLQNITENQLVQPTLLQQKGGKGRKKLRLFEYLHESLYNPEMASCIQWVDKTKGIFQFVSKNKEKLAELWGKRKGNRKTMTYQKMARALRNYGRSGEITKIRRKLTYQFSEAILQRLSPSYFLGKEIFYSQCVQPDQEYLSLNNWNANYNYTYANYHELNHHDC
# Outline: as §1
# [5] = target: ELF4 (Homo sapiens, UniProt Q99607 1-663); details: protein: recombinant; tags: N-terminal GST; dsDNA, one strand shown
# ELF4, sequence (Q99607 whole entry): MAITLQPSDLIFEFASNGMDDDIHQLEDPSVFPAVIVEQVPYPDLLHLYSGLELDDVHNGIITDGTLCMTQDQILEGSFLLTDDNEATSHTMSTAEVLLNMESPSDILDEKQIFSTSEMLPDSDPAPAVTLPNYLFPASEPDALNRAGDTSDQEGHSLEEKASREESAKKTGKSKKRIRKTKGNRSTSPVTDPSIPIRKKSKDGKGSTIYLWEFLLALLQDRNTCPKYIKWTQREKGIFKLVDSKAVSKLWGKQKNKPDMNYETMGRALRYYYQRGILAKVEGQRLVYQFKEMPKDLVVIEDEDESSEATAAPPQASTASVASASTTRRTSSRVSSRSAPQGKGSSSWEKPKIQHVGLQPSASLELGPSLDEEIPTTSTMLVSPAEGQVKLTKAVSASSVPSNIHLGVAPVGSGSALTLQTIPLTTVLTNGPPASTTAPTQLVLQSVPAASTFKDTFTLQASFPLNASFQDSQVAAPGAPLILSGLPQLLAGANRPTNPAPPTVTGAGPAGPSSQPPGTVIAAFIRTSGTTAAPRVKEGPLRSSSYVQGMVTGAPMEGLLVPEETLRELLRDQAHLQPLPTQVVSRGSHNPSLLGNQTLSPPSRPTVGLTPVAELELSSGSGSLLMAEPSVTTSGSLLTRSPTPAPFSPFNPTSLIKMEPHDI
# Outline: as §1
# [6] = target: T3, ELK4 (Homo sapiens, UniProt P28324-2 1-405); details: protein: recombinant; tags: N-terminal GST; dsDNA, one strand shown
# T3 sequence: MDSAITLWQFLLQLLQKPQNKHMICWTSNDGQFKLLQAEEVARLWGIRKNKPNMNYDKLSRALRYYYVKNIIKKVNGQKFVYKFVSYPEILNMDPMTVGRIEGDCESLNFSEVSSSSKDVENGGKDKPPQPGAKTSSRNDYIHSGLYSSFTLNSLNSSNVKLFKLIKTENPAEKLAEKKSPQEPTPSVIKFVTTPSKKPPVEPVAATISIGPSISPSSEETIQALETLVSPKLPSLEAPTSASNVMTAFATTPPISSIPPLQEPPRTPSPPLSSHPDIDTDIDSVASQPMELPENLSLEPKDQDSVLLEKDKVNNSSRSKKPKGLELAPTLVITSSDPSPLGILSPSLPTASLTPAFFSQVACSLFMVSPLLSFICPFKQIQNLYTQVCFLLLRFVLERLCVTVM
# Outline: as §1
# [7] = target: T4, ETV2 (Homo sapiens, UniProt O00321 1-342); details: protein: recombinant; tags: N-terminal GST; dsDNA, one strand shown
# T4 sequence: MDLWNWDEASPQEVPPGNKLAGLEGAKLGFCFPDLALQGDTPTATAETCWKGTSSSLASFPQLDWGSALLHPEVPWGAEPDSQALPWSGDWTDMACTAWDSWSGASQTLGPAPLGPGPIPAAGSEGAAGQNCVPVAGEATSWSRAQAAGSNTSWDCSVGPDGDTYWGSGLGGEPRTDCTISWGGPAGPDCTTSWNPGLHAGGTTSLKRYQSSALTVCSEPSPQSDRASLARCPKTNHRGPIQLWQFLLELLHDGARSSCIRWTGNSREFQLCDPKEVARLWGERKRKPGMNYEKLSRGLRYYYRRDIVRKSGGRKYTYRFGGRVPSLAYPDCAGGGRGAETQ
# Outline: as §1
# [8] = target: T5, ELF3 (Homo sapiens, UniProt P78545 1-371); details: protein: recombinant; tags: N-terminal GST; dsDNA, one strand shown
# T5 sequence: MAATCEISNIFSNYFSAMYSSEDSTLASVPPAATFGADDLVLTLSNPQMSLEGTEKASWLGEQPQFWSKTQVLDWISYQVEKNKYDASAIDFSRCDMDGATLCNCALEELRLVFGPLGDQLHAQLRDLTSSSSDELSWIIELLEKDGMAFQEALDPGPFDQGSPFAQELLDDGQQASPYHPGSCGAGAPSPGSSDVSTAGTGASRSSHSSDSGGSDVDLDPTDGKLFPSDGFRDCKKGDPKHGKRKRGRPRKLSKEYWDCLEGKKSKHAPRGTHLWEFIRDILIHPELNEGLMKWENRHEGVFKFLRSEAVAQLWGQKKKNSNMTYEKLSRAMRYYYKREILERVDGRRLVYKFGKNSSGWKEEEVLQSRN
# Outline: as §1
# [9] = target: CRX (Homo sapiens, UniProt O43186 1-299); details: protein: recombinant; tags: N-terminal GST; dsDNA, one strand shown
# CRX, sequence (O43186 whole entry): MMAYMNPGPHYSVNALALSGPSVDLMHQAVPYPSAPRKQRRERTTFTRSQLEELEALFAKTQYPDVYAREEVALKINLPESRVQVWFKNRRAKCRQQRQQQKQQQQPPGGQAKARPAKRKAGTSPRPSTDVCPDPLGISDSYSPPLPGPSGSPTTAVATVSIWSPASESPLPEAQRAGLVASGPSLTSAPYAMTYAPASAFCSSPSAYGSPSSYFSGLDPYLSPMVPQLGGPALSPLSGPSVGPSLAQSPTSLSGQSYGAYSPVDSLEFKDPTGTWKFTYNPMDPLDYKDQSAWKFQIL
# Outline: as §1
# [10] = target: ETV1 (Homo sapiens, UniProt P50549 1-477); details: protein: recombinant; tags: N-terminal GST; dsDNA, one strand shown
# ETV1, sequence (P50549 whole entry): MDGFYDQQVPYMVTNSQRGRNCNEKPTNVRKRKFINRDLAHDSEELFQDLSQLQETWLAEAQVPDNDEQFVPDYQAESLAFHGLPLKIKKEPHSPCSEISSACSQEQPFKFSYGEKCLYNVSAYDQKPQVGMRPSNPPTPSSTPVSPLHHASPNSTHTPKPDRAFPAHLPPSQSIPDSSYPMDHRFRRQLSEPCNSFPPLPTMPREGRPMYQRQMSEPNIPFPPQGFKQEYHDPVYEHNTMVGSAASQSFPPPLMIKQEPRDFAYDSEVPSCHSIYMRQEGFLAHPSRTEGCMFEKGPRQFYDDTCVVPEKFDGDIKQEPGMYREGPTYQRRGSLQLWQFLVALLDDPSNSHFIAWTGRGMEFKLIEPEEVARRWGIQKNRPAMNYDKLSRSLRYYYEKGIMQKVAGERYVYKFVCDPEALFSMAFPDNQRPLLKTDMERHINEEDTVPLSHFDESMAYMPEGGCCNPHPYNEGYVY
# Outline: as §1
# [11] = target: T6, ERF (Homo sapiens, UniProt P50548 1-548); details: protein: recombinant; tags: N-terminal GST; dsDNA, one strand shown
# T6 sequence: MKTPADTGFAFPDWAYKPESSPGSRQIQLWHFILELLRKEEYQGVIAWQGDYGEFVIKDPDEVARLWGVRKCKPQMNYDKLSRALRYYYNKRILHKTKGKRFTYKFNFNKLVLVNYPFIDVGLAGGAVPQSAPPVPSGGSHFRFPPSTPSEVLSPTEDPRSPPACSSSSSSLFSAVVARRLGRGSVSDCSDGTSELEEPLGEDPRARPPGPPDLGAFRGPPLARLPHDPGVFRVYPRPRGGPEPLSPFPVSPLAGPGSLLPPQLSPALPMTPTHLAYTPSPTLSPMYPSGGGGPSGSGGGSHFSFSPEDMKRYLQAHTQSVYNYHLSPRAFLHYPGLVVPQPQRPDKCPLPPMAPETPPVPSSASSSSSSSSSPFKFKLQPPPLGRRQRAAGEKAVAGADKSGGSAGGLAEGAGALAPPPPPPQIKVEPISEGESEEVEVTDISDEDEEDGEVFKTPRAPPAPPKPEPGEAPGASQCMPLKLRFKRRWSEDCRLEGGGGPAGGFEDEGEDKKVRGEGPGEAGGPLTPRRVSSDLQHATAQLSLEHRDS
# Outline: as §1
# [12] = target: T7, ETV3L (Homo sapiens, UniProt Q6ZN32 1-361); details: protein: recombinant; tags: N-terminal GST; dsDNA, one strand shown
# T7 sequence: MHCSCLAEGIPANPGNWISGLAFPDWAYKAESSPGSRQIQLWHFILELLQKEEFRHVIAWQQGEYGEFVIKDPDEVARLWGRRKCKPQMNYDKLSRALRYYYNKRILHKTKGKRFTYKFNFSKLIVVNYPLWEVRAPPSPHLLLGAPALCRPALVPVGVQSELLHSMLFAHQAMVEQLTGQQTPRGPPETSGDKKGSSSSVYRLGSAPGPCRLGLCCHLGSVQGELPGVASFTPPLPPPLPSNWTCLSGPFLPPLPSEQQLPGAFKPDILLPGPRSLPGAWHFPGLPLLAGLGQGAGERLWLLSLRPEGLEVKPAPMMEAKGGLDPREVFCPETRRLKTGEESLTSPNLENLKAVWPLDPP
# Outline: as §1
# [13] = target: T8, ETS2 (Homo sapiens, UniProt P15036 1-469); details: protein: recombinant; tags: N-terminal GST; dsDNA, one strand shown
# T8 sequence: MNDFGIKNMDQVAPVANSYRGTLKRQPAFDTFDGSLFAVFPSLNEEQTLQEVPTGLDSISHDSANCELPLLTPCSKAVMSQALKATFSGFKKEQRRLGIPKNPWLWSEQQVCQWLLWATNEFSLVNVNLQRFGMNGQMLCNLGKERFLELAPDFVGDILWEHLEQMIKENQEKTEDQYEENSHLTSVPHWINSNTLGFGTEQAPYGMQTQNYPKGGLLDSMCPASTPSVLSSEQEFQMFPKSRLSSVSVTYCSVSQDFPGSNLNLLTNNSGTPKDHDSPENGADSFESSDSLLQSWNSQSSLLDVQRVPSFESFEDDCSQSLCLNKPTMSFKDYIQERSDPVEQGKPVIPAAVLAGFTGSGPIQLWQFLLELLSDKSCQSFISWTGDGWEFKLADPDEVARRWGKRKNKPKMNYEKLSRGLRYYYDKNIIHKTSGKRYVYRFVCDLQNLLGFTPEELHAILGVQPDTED
# Outline: as §1
# [14] = target: T9, SPDEF (Homo sapiens, UniProt O95238 1-335); details: protein: recombinant; tags: N-terminal GST; dsDNA, one strand shown
# T9 sequence: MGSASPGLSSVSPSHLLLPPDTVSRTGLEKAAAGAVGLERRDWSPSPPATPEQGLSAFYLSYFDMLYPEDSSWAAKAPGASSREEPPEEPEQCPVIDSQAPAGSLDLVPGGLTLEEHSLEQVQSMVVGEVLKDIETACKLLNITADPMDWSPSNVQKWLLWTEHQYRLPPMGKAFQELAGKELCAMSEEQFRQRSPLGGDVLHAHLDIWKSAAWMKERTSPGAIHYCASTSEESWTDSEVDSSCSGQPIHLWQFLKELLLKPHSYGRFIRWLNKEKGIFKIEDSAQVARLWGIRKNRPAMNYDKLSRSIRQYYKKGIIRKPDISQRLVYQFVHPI
# Outline: as §1
# [15] = target: T10, ETV7 (Homo sapiens, UniProt Q9Y603 1-341); details: protein: recombinant; tags: N-terminal GST; dsDNA, one strand shown
# T10 sequence: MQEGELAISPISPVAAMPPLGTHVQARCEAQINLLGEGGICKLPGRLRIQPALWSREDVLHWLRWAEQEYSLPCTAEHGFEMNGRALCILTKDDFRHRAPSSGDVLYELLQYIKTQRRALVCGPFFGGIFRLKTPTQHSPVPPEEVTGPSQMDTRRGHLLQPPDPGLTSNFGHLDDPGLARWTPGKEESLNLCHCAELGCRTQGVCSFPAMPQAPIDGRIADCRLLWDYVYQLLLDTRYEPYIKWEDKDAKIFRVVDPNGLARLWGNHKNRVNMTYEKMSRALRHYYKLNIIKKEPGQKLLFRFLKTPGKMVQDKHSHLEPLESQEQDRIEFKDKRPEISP
# Outline: as §1
# [16] = target: T11, ELF5 (Homo sapiens, UniProt Q9UKW6-2 1-255); details: protein: recombinant; tags: N-terminal GST; dsDNA, one strand shown
# T11 sequence: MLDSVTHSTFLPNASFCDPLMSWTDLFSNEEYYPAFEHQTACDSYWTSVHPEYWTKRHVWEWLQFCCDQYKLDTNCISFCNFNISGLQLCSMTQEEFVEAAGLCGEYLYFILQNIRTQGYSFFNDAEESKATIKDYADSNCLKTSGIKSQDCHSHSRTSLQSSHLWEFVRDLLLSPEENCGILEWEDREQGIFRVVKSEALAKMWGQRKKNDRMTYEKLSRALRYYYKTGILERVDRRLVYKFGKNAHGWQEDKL
# Outline: as §1
# [17] = target: T12, ETV3 (Homo sapiens, UniProt P41162-2 1-143); details: protein: recombinant; tags: N-terminal GST; dsDNA, one strand shown
# T12 sequence: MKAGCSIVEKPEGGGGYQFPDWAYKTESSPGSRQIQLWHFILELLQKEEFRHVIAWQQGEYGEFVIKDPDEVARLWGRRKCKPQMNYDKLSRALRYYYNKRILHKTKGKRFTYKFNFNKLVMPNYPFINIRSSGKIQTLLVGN
# Outline: as §1
# [18] = target: ETV6 (Homo sapiens, UniProt P41212 1-452); details: protein: recombinant; tags: N-terminal GST; dsDNA, one strand shown
# ETV6, sequence (P41212 whole entry): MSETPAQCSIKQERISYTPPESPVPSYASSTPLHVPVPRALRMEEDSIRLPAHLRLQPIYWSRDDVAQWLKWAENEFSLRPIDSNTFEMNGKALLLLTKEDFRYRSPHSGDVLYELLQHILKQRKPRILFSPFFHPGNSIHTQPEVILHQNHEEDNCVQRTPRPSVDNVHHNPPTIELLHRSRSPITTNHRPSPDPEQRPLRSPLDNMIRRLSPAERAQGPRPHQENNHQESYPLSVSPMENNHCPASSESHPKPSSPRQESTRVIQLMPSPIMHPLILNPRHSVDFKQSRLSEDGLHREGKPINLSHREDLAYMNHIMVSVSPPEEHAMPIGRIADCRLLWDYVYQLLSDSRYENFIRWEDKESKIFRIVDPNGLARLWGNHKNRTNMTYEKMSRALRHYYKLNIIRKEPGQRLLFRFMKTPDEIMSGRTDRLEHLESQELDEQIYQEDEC
# Outline: as §1
sequence,measurement,setting,value
CCTTAA,binding signal,[1],"1.33 fold enrichment (6-mer frequency, TF over GST control)"
same,binding signal,[2],"1.25 fold enrichment (6-mer frequency, TF over GST control)"
same,binding signal,[3],"1.62 fold enrichment (6-mer frequency, TF over GST control)"
same,binding signal,[4],"1.22 fold enrichment (6-mer frequency, TF over GST control)"
same,binding signal,[5],"1.3 fold enrichment (6-mer frequency, TF over GST control)"
same,binding signal,[6],"1.27 fold enrichment (6-mer frequency, TF over GST control)"
same,binding signal,[7],"1.35 fold enrichment (6-mer frequency, TF over GST control)"
same,binding signal,[8],"1.37 fold enrichment (6-mer frequency, TF over GST control)"
same,binding signal,[9],"2.17 fold enrichment (6-mer frequency, TF over GST control)"
same,binding signal,[10],"1.34 fold enrichment (6-mer frequency, TF over GST control)"
same,binding signal,[11],"1.29 fold enrichment (6-mer frequency, TF over GST control)"
same,binding signal,[12],"1.44 fold enrichment (6-mer frequency, TF over GST control)"
same,binding signal,[13],"1.29 fold enrichment (6-mer frequency, TF over GST control)"
same,binding signal,[14],"1.44 fold enrichment (6-mer frequency, TF over GST control)"
same,binding signal,[15],"1.21 fold enrichment (6-mer frequency, TF over GST control)"
same,binding signal,[16],"1.44 fold enrichment (6-mer frequency, TF over GST control)"
same,binding signal,[17],"1.35 fold enrichment (6-mer frequency, TF over GST control)"
same,binding signal,[18],"1.26 fold enrichment (6-mer frequency, TF over GST control)"
